MazF activator = MazEF (E. coli) toxin RNase activation | P0AE70 | AID 504720 | activation, % at 20 µM | 350,000 compounds, 0.32% hits | FAM/BHQ RNA-DNA oligo cleavage fluorescence, 5 h; in the data active = activation above about 50%
Target sequence (P0AE70 whole entry, looked up): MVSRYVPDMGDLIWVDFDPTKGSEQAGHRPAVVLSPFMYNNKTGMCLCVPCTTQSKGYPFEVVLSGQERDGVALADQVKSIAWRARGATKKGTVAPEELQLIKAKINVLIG
Anthrax LF prot = blocks Bacillus anthracis lethal factor protease. P15917. 360,000 compounds, 0.12% hits. multiplex microsphere protease cleavage assay, LF. inhibition, % at 10 µM
BoNT A protease = inhibitors of Botulinum neurotoxin A light chain protease. multiplex microsphere protease substrate cleavage, flow cytometry. inhibition, % at 10 µM. 360,000 compounds, 0.17% hits
BoNT-F LC inh = BoNT F light chain protease inhibition. Multiplex microsphere protease cleavage assay, flow cytometry. inhibition, % at 10 µM. 360,000 compounds, 0.22% hits. AID 588497; in the data active = inhibition above about 35%, passing the limit was not always enough; inconclusive = no clear call, values can overlap the other calls
Autofluor counter = flagged as autofluorescent in microsphere protease counterscreen; compound autofluorescence counterscreen, microsphere flow cytometry; stronger effect = higher value; fluorescence intensity (concentration not given with the values); 360,000 compounds, 3.1% hits; in the data active = fluorescence intensity above about 16000; inconclusive = no clear call, values can overlap the other calls
Large screens that a line does not name were inactive. Most compounds without a hit are left out; they make up all but 3.6% or so of the library. Rule as the data show it, unless noted: active = inhibition above about 30%; inconclusive = no clear call, values can overlap the other calls; inactive = below that.

COc1ccc(S(=O)(=O)N2CCC(C(=O)NCc3ccncc3)CC2)cc1OC	none
Cc1nc2c(C(=O)NCc3ccco3)cnn2c(C)c1Cc1ccc(F)cc1Cl	BoNT A protease inconclusive, Autofluor counter 21933
COc1ccccc1NS(=O)(=O)c1cccc(NC(=O)Nc2cccc(Cl)c2)c1	MazF activator 77
CNc1ccc(Br)cc(C(=O)/C=C/c2ccc(OC)cc2OC)c1=O	none
O=c1c2c(nc3n1CCCCC3)-c1ccccc1CC21CCCCC1	none
CC(=O)Nc1ccc(S(=O)(=O)N2CCN(C)CC2)cc1	Autofluor counter 23174
Nn1c(COc2ccccc2)nnc1SC(F)F	Autofluor counter 23749
COc1ccc(/C=C2/SC(=O)N(NS(=O)(=O)c3ccccc3)C2=S)cc1OC	Autofluor counter 21520
CNC(=O)CSc1nnc(-c2ccco2)n1-c1ccccc1OC	none
O=C(CN1CCSC1=O)N1CCN(S(=O)(=O)c2ccc(F)cc2)CC1	none
O=S(=O)(NCc1ccccc1)c1ccc(Cl)cc1	none
COCc1cc(C)nc(Nc2ccccc2C)c1C#N	BoNT A protease inconclusive, Autofluor counter 20149
COc1ccc(OC)c(NC(=O)c2ccc3c(=O)n(CCc4ccccc4)c(=S)[nH]c3c2)c1	MazF activator 52.1
COc1ccc(C(C)=O)cc1CSc1ccc(S(=O)(=O)N2CCOCC2)cn1	none
O=c1cccc2n1CC1CC2CN(Cc2c(F)cccc2Cl)C1 (stereo not given)	none
O=C(COc1ccccc1)N1CCCC1	none
Cc1cc(C)n2nc(NCc3ccccc3)nc2n1	BoNT A protease inconclusive, Autofluor counter 20633
CC(=O)N1CCc2cc(NC(=O)c3ccc(C)cc3)ccc21	Autofluor counter 21491
COc1cc(OC)c(S(=O)(=O)Nc2ccc(C(=O)O)cc2)cc1S(=O)(=O)Nc1ccc(C(=O)O)cc1	none
N#Cc1ccc(C(=O)Nc2ccc(N3CCN(C(=O)c4ccco4)CC3)cc2)c(F)c1	Autofluor counter 24354
COc1ccc(Nc2nc3ccc(C)cc3cc2C#N)c(OC)c1	MazF activator 138.9
O=C(CCn1c(=O)oc2cc(Cl)ccc21)Nc1ccc(N2CCOCC2)cc1	none
COc1cccc(-c2nn3c(-c4ccco4)nnc3s2)c1	none
O=S1(=O)N[C@@H](Cc2ccccc2)COc2cc(N3CCC[C@@H]3CO)ccc21	none (no result: MazF activator)
COC(=O)c1sccc1NC(=O)c1cccnc1	none
CCC(Sc1nc2sc(C(=O)OC)c(C)c2c(=O)n1N)C(=O)N(CC)CC (stereo not given)	Autofluor counter 21202
O=C(c1[nH]c(C(F)(F)F)nc1-c1ccccc1)N1CCN(c2ncccc2C(F)(F)F)CC1	none (no result: MazF activator)
Cc1cccc(C(=O)NCC(=O)OCCOc2ccccc2Cl)c1	Autofluor counter inconclusive
CCC(C)(C)n1nnnc1C(c1cc2cc(OC)ccc2[nH]c1=O)N1CCc2ccccc21 (stereo not given)	Autofluor counter 16186
COc1ccc(C(=O)OC(C)C(=O)NC2CCCCC2C)cc1S(=O)(=O)N1CCOCC1 (stereo not given)	none
O=C(CN1C(=O)c2ccccc2C1=O)Nc1cc(C(=O)O)cc(C(=O)O)c1	none
O=C(CSc1nnc(Cn2c(=O)sc3ccccc32)n1CCc1ccccc1)N1CCOCC1	Autofluor counter 16901
CC1CCN(C(=O)c2cc3nc(-c4ccccc4)cc(-c4ccccc4)n3n2)CC1	Autofluor counter 20793
COCc1c(C(=O)OC)nnn1-c1ccccc1	BoNT A protease inconclusive, Autofluor counter 22960
O=C(N/N=C/C=C/c1ccccc1[N+](=O)[O-])c1ccncc1	Anthrax LF prot inconclusive, BoNT-F LC inh 56
CC1(C)OC(=O)C(=CNc2cccc(O)c2)C(=O)O1	none
Cc1cccc(Cc2c(C)nc3c(C(=O)NCc4ccco4)cnn3c2C)c1	Autofluor counter 23199
O=C(O)c1ccc(-n2nnnc2SCc2ccccc2Br)cc1	none
Cc1cc2cc(CNC(=O)c3ccco3)ccc2n1C	none
CCOc1nc(-c2ccccc2)ccc1-c1noc(-c2cccs2)n1	Autofluor counter 20998
CCCCNC(=O)c1nc(C2CCN(S(=O)(=O)c3cccc(C(F)(F)F)c3)CC2)oc1-c1cccc(C(F)(F)F)c1	none (no result: MazF activator)
Cc1ccccc1NC(=O)c1ccc(C)c(S(=O)(=O)Nc2ccccn2)c1	Autofluor counter 18024
O=C(Nc1ccccc1)N1CCNCC1	none
CCOc1ccc(-n2c(Cc3cc(=O)[nH]c(=O)[nH]3)nnc2SCC)cc1	BoNT A protease inconclusive, Autofluor counter 19071
CC(NC(=O)C(=O)NCCN1CCN(C(=O)c2ccccc2Br)CC1)c1ccccc1 (stereo not given)	none
COc1cccc(-c2cc(C(=O)Nc3cc(C)n(Cc4ccc(Cl)cc4)n3)no2)c1	MazF activator 51
CC1CCCN(CC(=O)Nc2ccc(S(=O)(=O)N3CCCCCC3)cc2)C1 (stereo not given)	Autofluor counter 16175
Cc1ccc(-n2ncc3c(=O)n(CC#N)cnc32)cc1	Autofluor counter 20625
